“And” between values parts separate entries of the source, which are not always exact repeats. Equal values may be shown once. Results filed as inconclusive are left out. Some compounds were tested as several samples or in several runs, with calls that do not always agree. The source made the active and inactive calls. Calls follow the shape of the dose curve; as a rule, active = well fitted inhibition curve with a large enough effect; inconclusive = small, poorly fitted or top-dose-only effect, or effect the other way; inactive = no such curve, though single readings can be large or run the other way.
Molecular target: Nuclear receptor ROR-gamma (Mus musculus) (UniProt P51450)
Test: Secondary confirmation assay for inhibitors of ROR gamma transcriptional activity
Conditions: Drosophila S2 Gal4-RORgamma UAS-luciferase reporter, 20 h; series mostly up to 92.2 µM; activity change, negative = inhibition: at the top concentration
Method in brief: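 Luminescence read after 20 hr at ambient temperature, following 1 hr compound exposure and copper sulfate induction (700 uM final), in stably transfected Schneider cells carrying Gal4-ROR gamma fusion and UAS-driven firefly luciferase.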

Sequence of Nuclear receptor ROR-gamma (Mus musculus) (P51450 whole entry, looked up): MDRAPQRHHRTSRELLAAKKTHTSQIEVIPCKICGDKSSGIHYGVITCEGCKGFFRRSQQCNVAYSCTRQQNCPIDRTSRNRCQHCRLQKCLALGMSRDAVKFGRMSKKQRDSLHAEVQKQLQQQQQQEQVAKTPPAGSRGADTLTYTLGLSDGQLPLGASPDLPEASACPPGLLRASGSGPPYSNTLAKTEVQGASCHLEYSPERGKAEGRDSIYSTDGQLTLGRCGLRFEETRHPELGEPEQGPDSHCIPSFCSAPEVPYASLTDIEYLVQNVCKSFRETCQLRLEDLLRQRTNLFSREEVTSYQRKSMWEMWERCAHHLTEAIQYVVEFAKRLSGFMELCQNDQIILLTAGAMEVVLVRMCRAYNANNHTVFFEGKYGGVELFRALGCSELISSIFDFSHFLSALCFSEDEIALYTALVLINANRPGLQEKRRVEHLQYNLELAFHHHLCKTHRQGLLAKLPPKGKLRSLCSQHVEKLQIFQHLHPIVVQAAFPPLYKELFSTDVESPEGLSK

SMILES	Potency	activity change, negative = inhibition
C[C@H]1O[C@@H](O[C@H]2[C@@H](O)C[C@@H](O[C@H]3[C@@H](O)C[C@H](O[C@H]4CC[C@@]5(C)[C@H](CC[C@@H]6[C@@H]5CC[C@]5(C)[C@@H](C7=CC(=O)OC7)CC[C@]65O)C4)O[C@@H]3C)O[C@@H]2C)C[C@H](O)[C@@H]1O	1.44 µM (active)	
COc1cc(O)c(C(CC(=O)N(C)c2cccc(C)c2)c2ccc3c(c2)OCO3)c(OC)c1 (stereo not given)		-23.4% (inactive)
Cc1nn(-c2cc(C)c3ccccc3n2)c2c1C1C(C2)C1(C)C (stereo not given)	3.63 µM (active)	
CCOc1cccc(-c2cc(-c3n[nH]c(=S)n3CC)c3ccccc3n2)c1	2.29 µM (active) and 1.82 µM (active)	
Cc1cc(C)n(-c2nc(SCC(=O)O)c3c4c(sc3n2)CCCC4)n1	9.11 µM (active)	
COc1cc(O)c(C(CC(=O)N2CCCC(C(=O)N3CCCCC3)C2)c2ccc3c(c2)OCO3)c(OC)c1 (stereo not given)		30% (inactive)
COc1ccc(C(CC(=O)N2CCCC(C)C2)c2c(O)cc(OC)cc2OC)cc1 (stereo not given)	2.29 µM (active)	
COc1cc(O)c(C(CC(=O)N2CCCC2)c2ccc3c(c2)OCO3)c(OC)c1 (stereo not given)		-12.2% (inactive)
COc1ccc(C(CC(=O)N2CCCC(C)C2)c2c(O)cc(OC)cc2OC)c(OC)c1 (stereo not given)		-12.9% (inactive)
COc1cc(O)c(C(CC(=O)N2CCC[C@H](C)C2)c2ccc3c(c2)OCO3)c(OC)c1 (stereo not given in full)	9.11 µM (active) and 3.23 µM (active) and inactive	
COc1cc(O)c(C(CC(=O)N2CCC(C)CC2)c2ccc(C)cc2)c(OC)c1 (stereo not given)	14.4 µM (active)	
CCNC(=O)CCc1nc(-c2ccc(C(C)(C)C)cc2)no1	0.512 µM (active)	
CCOC(=O)c1sc(NC(=O)c2cc3c(s2)CCC(C)C3)nc1C (stereo not given)	0.144 µM (active)	
COc1ccc(C(=O)/C=C/c2ccc(OC)cc2OC)c(O)c1	0.575 µM (active)	
CCOc1ncccc1C(=O)OCC(=O)Nc1ccc(-c2nc3ccc(C)cc3s2)cc1	0.407 µM (active)	
COc1cc(O)c(C(CC(=O)N2CCCC(C)C2)c2ccccc2C)c(OC)c1 (stereo not given)	7.24 µM (active)	
COc1cc(O)c(C(CC(=O)N2CCCC(CO)C2)c2ccc3c(c2)OCO3)c(OC)c1 (stereo not given)		-2.57% (inactive)
COc1ccc(C(CC(=O)N2CCCC(C)C2)c2ccccc2)cc1 (stereo not given)		23.9% (inactive)
COc1cc(O)c(C(CC(=O)N2CC(C)CC(C)C2)c2ccc3c(c2)OCCO3)c(OC)c1 (stereo not given)	0.645 µM (active)	
COc1cc(O)c(C(CC(=O)N2CCC(c3ccccc3)CC2)c2ccc3c(c2)OCO3)c(OC)c1 (stereo not given)	inactive	

From PubChem BioAssay AID489037 (National Center for Advancing Translational Sciences (NCATS), 2010)
